DAT uptake mod = changed human dopamine transporter uptake under cocaine IC80 | Q01959 | LLC-PK1 hDAT cells, [14C]-dopamine uptake with cocaine IC80; actives deviate in either direction | B-score at 10 µM | hit rate 1.3% among 110,000;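 active = Z score or B-score, a plate-position-corrected score, falls beyond the plate's 99.7% confidence bounds, in either direction; inactive = both scores lie inside the 99.7% bounds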
Target sequence (Q01959 whole entry, looked up): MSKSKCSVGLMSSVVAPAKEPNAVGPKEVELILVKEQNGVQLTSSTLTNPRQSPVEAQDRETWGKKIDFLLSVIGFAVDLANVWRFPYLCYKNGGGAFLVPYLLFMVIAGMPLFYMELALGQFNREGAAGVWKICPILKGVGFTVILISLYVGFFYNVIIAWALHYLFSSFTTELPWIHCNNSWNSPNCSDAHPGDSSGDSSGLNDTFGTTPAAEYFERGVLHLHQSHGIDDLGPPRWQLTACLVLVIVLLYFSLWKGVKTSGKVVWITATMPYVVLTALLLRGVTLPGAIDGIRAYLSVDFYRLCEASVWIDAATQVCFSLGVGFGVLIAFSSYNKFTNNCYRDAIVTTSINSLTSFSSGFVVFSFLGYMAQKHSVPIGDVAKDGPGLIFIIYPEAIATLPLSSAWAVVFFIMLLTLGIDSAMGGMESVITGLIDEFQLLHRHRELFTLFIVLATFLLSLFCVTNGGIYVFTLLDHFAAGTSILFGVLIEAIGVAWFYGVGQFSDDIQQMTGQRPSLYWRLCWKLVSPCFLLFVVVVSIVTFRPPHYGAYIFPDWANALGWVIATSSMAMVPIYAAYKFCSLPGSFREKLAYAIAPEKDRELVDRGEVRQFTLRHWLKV
PostGolgi ctrl = growth of the yeast control strain, post-Golgi counter-screen | efflux-deficient yeast background strain, growth absorbance A615, 16 h | inhibition, % at 10 µM | hit rate 5% among 98,000 | AID 738
Cav3 T inh = human Cav3.2 channel inhibition, primary screen | Cav3.2-expressing cells, Fluo-4 calcium fluorescence FDSS; stronger effect = lower value | B-score at 10 µM | hit rate 4% among 100,000 | AID 449739;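 active = single-dose well whose peak fluorescence ratio is a statistical outlier from its plate by either plate-standardised score or position-corrected B-score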
PLAP activator = activators of human placental alkaline phosphatase; AID 696; purified PLAP enzyme, luminescent substrate read-out; stronger effect = higher value; P05187; activation fold at 20 µM; hit rate 1.2% among 96,000; in the data active = activation fold above about 2
PostGolgi yeast = growth inhibition of a yeast mutant, post-Golgi transport screen; post-Golgi transport phenotypic cell assay; inhibition, % at 10 µM; hit rate 0.9% among 98,000;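 also: yeast cells grown in 1536-well plates; yeast grown about 18 h at 30C before absorbance read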
Numbers stand for hits; 0 = inactive; - = not tested or not shown. Shown are actives, neighbours in structure and some others; about 9.6% of the full set was active somewhere. Rule as the data show it, unless noted: active = inhibition above about 30%; inactive = the rest.

SMILES	DAT uptake mod	PostGolgi ctrl	Cav3 T inh	PLAP activator	PostGolgi yeast
O=c1oc(-c2cccs2)nc2c1cnn2-c1ccccc1	0	0	0	0	0
CCCCn1c(-c2ccncc2)nc2c1c(=O)[nH]c(=O)n2CC(C)C	0	0	3.1	0	0
O=C(NCc1ccccc1)c1sc(=S)n2c1[nH]c(=O)c1ccccc12	0	47	0	0	0
O=C(Nc1ccc(Cn2cccn2)cc1)c1ccc(COc2cccc(Br)c2)cc1	0	0	-4.7	0	0
Cc1ccc(S(=O)(=O)c2nc(NCc3ccc4c(c3)OCO4)sc2Cl)cc1	0	48	0	0	0
O=C(NCc1ccc2c(c1)OCO2)c1ccc(N2CCCC2=O)cc1	0	0	0	0	0
COc1ccc(N(CC(=O)Nc2cccc(C(=O)O)c2)S(=O)(=O)c2c(C)noc2C)cc1	0	0	0	0	0
COc1ccccc1NC(=O)c1ccc(NC(=O)CSc2nnnn2C)cc1	0	0	0	0	0
CN(C)S(=O)(=O)n1ccnc1	0	0	0	0	0
CC(C)(C)NC(=O)COC(=O)c1cncc(Br)c1	0	0	0	0	0
CC(C)C(C)(C#N)NC(=O)CSc1nc2scc(-c3ccco3)c2c(=O)n1-c1ccccc1 (stereo not given)	0	0	-5.1	0	0
CC(=O)Nc1ccc(S(=O)(=O)Nc2nc3ccccc3nc2N2CCCCCC2)cc1	0	0	0	0	0
CCn1c(Sc2nc(C)nc3scc(-c4cccs4)c23)n[nH]c1=O	0	102	0	0	104
COCCn1c(=NC(=O)CSC(C)=O)sc2cc(OC)ccc21	0	0	-5.9	0	0
O=C(Cc1ncn[nH]1)NCCc1ccccc1	0	0	0	2.4	0
Cc1ccc(N2C(=O)c3ccccc3NC2C(C)Cc2ccc3c(c2)OCO3)cc1 (stereo not given)	0	-	-4.3	-	-
N=c1n(CCN2CCCC2)c2ccccc2n1CC(O)c1ccco1 (stereo not given)	0	0	0	0	0
O=C(CSc1nnc(Cc2ccccc2)n1-c1cccc(Cl)c1)N1CCOCC1	0	0	0	0	0
Clc1ccc(Cn2ncc3c(NCc4ccccc4)ncnc32)cc1	0	41	-6.9	0	0
O=C1C2C3CC(C(Br)C3Br)C2C(=O)N1c1ccccn1 (stereo not given)	-7.9	0	0	0	0
O=c1cc(O)nc(SCc2ccccc2)n1-c1ccc(F)cc1	0	0	0	0	0
CCCCN(CCCC)C(=O)CSc1nnc(-c2cc(OC)c(OC)c(OC)c2)o1	0	0	0	0	0
CC(C)Oc1ccccc1C1Nc2ccccc2C(=O)N1c1ccc2c(c1)OCCO2 (stereo not given)	0	0	0	0	0
COc1ccc(S(=O)(=O)Nc2cc3c4c(oc3c3ccccc23)CC(C)(C)CC4=O)cc1	0	0	0	0	0
CCCOc1ccc(C(=O)NNC(=S)NC(=O)c2cc(-c3ccccc3)nc3ccccc23)cc1	0	0	-7.3	0	0
SMILES	DAT uptake mod	PostGolgi ctrl	Cav3 T inh	PLAP activator	PostGolgi yeast
N=c1n(CCN2CCCCC2)c2ccccc2n1CC(O)c1ccc(Cl)c(Cl)c1 (stereo not given)	0	0	0	2.1	0
O=C(CSCc1nc2ccccc2[nH]1)N1CCN(c2cccc(Cl)c2)CC1	0	0	-3.5	0	0
Cc1ccccc1N1CCN(S(=O)(=O)c2ccccc2)CC1	0	-	-4.6	-	-
Cc1ccc(OCC(=O)NNC(=O)C2CCN(c3ncccn3)CC2)cc1	0	0	0	2	0
COc1cccc(NC(=O)CSc2nccn2-c2cccc(OC)c2)c1	0	0	-	0	0
O=C(c1cnn2c(C(F)(F)F)cc(-c3cccs3)nc12)N1CCN(Cc2ccccc2)CC1	0	-	0	-	-
Oc1c(Cl)cc(Cl)cc1CNc1ccc(Br)cn1	0	0	0	0	0
CCCn1c(=O)c(Cc2ccccc2)c(O)c2ccccc21	0	0	-	0	0
CCCn1c(-c2ccccc2)nc2c(=O)n(C)c(=O)[nH]c21	-	36	-	0	0
C=C(C)CSc1nncn1/N=C/c1ccc(OC)cc1	0	0	-6	0	0
CCOc1ccc(-c2nc(CSCC(=O)NC3CCCc4ccccc43)c(C)o2)cc1 (stereo not given)	0	0	-6.3	0	0
Oc1ccc(Cl)cc1CNc1ccc(Br)cn1	0	48	0	0	0
COc1ccccc1C(=O)Nc1ncc2c(n1)CC(c1ccco1)CC2=O (stereo not given)	-3.8	0	0	0	0

High-throughput results as filed in PubChem BioAssay.
